# Reference: publication PMC4336329 (PLoS ONE, 2015)
# Hit rate of the full screen: of about 310,000 compounds, about 14,000 (4.5%) showed an effect of 50% or more. The effect is printed as a negative number. This is one part of a sample in which strong results are shown more often than they occur.
# Target: human ether-à-go-go-related gene (hERG) potassium channel (human, UniProt Q12809)
# Test: primary screen, population patch clamp on CHO cells stably expressing hERG; higher = less effect of the substance
# 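Note: peak tail current of the secondary pulse compared with the same well before compound.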
# Sequence of human ether-à-go-go-related gene (hERG) potassium channel (Q12809 whole entry, looked up): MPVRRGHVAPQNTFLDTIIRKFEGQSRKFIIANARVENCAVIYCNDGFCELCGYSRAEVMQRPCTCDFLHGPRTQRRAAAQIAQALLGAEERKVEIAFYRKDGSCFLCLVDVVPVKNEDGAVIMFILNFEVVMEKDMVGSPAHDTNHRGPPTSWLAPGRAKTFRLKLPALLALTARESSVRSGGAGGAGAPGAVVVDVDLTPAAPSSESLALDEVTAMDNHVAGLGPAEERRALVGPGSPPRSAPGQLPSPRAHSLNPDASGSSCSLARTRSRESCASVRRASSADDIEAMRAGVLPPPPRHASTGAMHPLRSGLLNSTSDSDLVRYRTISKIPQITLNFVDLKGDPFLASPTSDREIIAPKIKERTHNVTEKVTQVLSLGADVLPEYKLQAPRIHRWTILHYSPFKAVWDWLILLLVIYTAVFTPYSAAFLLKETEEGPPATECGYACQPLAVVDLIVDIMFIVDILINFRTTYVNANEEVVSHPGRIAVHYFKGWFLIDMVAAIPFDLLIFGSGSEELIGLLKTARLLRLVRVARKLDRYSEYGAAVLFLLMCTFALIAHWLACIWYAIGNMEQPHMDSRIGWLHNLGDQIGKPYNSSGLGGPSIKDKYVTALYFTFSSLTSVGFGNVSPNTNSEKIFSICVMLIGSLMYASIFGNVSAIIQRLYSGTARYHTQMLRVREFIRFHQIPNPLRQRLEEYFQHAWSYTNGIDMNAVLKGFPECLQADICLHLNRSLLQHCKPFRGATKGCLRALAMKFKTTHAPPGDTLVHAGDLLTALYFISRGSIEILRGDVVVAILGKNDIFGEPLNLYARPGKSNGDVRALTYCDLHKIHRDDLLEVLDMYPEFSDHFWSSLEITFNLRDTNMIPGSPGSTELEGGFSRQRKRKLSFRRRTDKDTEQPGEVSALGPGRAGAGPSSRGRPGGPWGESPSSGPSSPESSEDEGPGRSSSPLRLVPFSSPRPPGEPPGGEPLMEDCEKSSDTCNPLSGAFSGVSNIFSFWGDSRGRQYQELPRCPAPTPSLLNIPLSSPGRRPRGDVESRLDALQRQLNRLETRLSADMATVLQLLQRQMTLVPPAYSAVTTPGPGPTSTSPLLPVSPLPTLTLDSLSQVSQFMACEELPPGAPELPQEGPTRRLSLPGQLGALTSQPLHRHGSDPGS
row,SMILES,"hERG current change (%, negative = inhibition) at 10uM"
1,N#C/C=C(/N)N1CCN(c2ccc(Cl)c(Cl)c2)CC1,-73.9%
2,COc1ccc(CN(C)C(=O)COC(=O)c2c(-c3ccccc3Cl)noc2C)cc1,-15.1%
3,CCOC(CCn1c(SCc2ccc([N+](=O)[O-])cc2)nc2ccccc2c1=O)OCC,-39%
4,CCOc1ccccc1-n1c(=O)c2ccccc2c2ccccc2c1=O,-6.99%
5,O=c1cc(CN2CCOCC2)c2cc(Cl)ccc2o1,-0.546%
6,COc1ccccc1N1CCN(C2CCN(C(=O)c3cc(OC)c(OC)c(OC)c3)CC2)CC1,-23.1%
7,CCCCCCCN1C(Nc2ccccc2)=NC[C@@H]1CC(C)C,-73.7%
8,COc1ccc(OCC(=O)Nc2c(C(=O)N3CCC(N4CCCCC4)CC3)oc3ccccc23)cc1,-87.7%
9,COc1ccc(/C=C/CN2CCN(CCc3ccccc3)C(CCO)C2)cc1 (stereo not shown),-71.9%
10,CCOC(=O)CN1CC23C=CC(O2)C(C(=O)Nc2cc(OC)ccc2OC)C3C1=O (stereo not shown),-3.04%
11,CCCCN(CC)c1nc(N)c(C#N)c(CC#N)c1C#N,-24.9%
12,CCOc1cc(CNc2ccc3c(c2)CCC3)ccc1OC,-8.96%
13,Cc1ccc(C(CCN)c2ccco2)cc1 (stereo not shown),-2.63%
14,Cc1cc(C)cc(NC(=O)N2C3CCCC2CC(NC(=O)C2CC2)C3)c1 (stereo not shown),17%
15,COc1ccc(NC(=O)OCC(C)C)cc1OC,15.9%
16,Cc1cc(=O)oc2cc(OCC(=O)NC3CCN(Cc4ccccc4)CC3)ccc12,-63.9%
17,Cc1noc(C)c1C(=O)OCC(=O)N1CCN(S(=O)(=O)c2ccc3ccccc3c2)CC1,-0.697%
18,COc1ccc(CCNC(=O)CCCCC(=O)NCCc2ccc(OC)c(OC)c2)cc1OC,4.7%
19,Cn1c(SCC(=O)O)nnc1-c1ccc(NC(=O)c2ccc(Cl)c(Cl)c2)cc1,7%
20,CCCCn1c(N)c(N(CCOC)C(=O)C2CCN(S(=O)(=O)c3ccc(F)cc3)CC2)c(=O)[nH]c1=O,-1.06%
21,Cc1nnc(NC(=O)CSc2ccc([N+](=O)[O-])cn2)s1,17.9%
22,CC(C)N(C(=O)CSc1ccc(S(=O)(=O)N2CCCCC2)cn1)C(C)C,-15.7%

row,SMILES,"hERG current change (%, negative = inhibition) at 10uM"
1,COc1ccc(S(=O)(=O)N2CCN(Cc3cc(=O)n4ccccc4n3)CC2)cc1,-31.4%
2,Cc1ccc(S(=O)(=O)Nc2c(C)n(C)n(-c3ccccc3)c2=O)cc1,9.73%
3,CCOC(=O)C1CSC(CC(=O)Nc2ccc(OC(F)(F)F)cc2)C(=O)N1 (stereo not shown),-56.3%
4,CN1CCN(CCC(=O)Nc2ccc(OCc3ccccc3)cc2)CC1,-41.6%
5,CC1CC(C)CN(Cc2nc(N)nc(Nc3ccc4ccccc4c3)n2)C1 (stereo not shown),-79%
6,CCc1ccc(NC(=O)COc2coc(CN3CCN(c4ccccc4)CC3)cc2=O)cc1,12.3%
7,COC(=O)c1ccc2c(=O)n(Cc3ccc(C(=O)NCCCN4CCC(C)CC4)cc3)c(=S)[nH]c2c1,7.54%
8,CCN(CC)CCCNc1nc(SC)nc2sc3c(c12)CCN(C)C3,11%
9,O=[N+]([O-])c1ccc(O)c(Nc2c([N+](=O)[O-])ccc3nonc23)c1,16%
10,Nc1nc2ccc(C(=O)Nc3ccccc3)cc2s1,7.6%
11,CCOc1ccccc1NC(=O)c1ccc(OCC)c([N+](=O)[O-])c1,-10.3%
12,O=C(NCCNS(=O)(=O)c1ccc(C(F)(F)F)cc1)N1CCOCC1,6.84%
13,CC(/C=N/NC(=O)Cn1cnc2c1c(=O)n(C)c(=O)n2C)=C\c1ccco1,-10.2%
14,O=C(Cc1ccc(F)cc1)N1CCN=C1SCc1ccc([N+](=O)[O-])cc1,-47.3%
15,Cc1c(N=Cc2c(O)n(Cc3ccccc3)c(=O)[nH]c2=O)c(=O)n(-c2ccccc2)n1C,-5.81%
16,Nc1ccc2nc(SCC(=O)c3ccccc3)sc2c1,9.11%
17,COc1ccc(NC(=O)Nc2cc(C)ccc2F)cc1,0.822%
18,CCSc1ccc2nnc(-c3ccc(F)cc3)n2n1,-55.6%
19,O=C(Nc1cc(S(=O)(=O)N2CCOCC2)ccc1-n1cncn1)c1ccc(Cl)cc1,-50.4%
20,Cc1cc(C)c(S(=O)(=O)c2ccccc2Cl)c(=O)[nH]1,10.7%
21,COc1ccc(C(=O)C2CCCN(C3CSCCSC3)C2)cc1OC (stereo not shown),-21.8%
22,COc1ccc(CCNc2cc(N3CCN(C(=O)c4ccc(C)cc4)CC3)ccc2[N+](=O)[O-])cc1OC,8.2%

row,SMILES,"hERG current change (%, negative = inhibition) at 10uM"
1,O=C(NCc1ccccc1)c1ccc(N2CCC3(CC2)CC(c2ccccc2)=NO3)c([N+](=O)[O-])c1,5.28%
2,COc1ccc(-c2cc(CNS(=O)(=O)c3cc(OC)ccc3OC)on2)cc1,6.1%
3,CCc1nc(NCCC(C)C)c(C#N)c2c1CCCC2,23.4%
4,S=C1NCN(Cc2cccnc2)CN1Cc1ccccc1,22.8%
5,COc1ccccc1NC(=O)Cn1c([N+](=O)[O-])cnc1C,11%
6,CCOC(=O)c1cc(-c2ccccc2)sc1NC(=O)COC(=O)c1cccc(S(N)(=O)=O)c1,10.2%
7,O=C(NCCCn1ccnc1)c1ccc(Cl)cc1,-2.72%
8,O=C(N/N=C/c1ccc2c(c1)OCO2)c1ccc(Cl)cc1Cl,20.3%
9,CC1CC(C)CN(Cc2nc(N)nc(Nc3ccccc3)n2)C1 (stereo not shown),-64.8%
10,CN(Cc1nc(Cc2ccccc2F)no1)CC1(N2CCOCC2)CCCCC1,-62.8%
11,O=C(CNC(=S)N(Cc1ccccc1Cl)C1CCCC1)NCCCN1CCOCC1,7.4%
12,O=c1[nH]c(Nc2ccccc2Cl)cc2ccccc12,10.9%
13,CCN(CC)CCC(c1ccc(N(C)C)cc1)c1c(OC)cc(OC)c2ccc(=O)oc12 (stereo not shown),-11.7%
14,O=S(=O)(NC1CCCCC1Sc1ncccn1)c1ccc(Cl)cc1 (stereo not shown),-50.9%
15,O=C(CCN1C(=O)/C(=C/c2ccco2)SC1=S)Nc1ccc(C(=O)O)c(O)c1,25.1%
16,Nc1nc(-c2ccc3c(c2)CCC(=O)N3)cs1,16.5%
17,Cc1ccc(C(=O)NCC(c2ccco2)N2CCc3ccccc32)cc1C (stereo not shown),-60.1%
18,O=C(Oc1ccc(/C=N/Nc2nc(N3CCCCC3)nc(N3CCCCC3)n2)cc1)c1ccco1,-9.1%
19,c1ccc(CNc2nc(-c3ccccc3)nc3ccccc23)cc1,4.15%
20,CCOc1cc(/C=C\[N+](=O)[O-])ccc1OCC(=O)N1CCOCC1,-50.5%
21,CC(=O)Nc1cccc(C(=O)OCc2csc(CC(=O)Nc3ccccc3C)n2)c1,-14%
22,COc1ccc(-n2c(Cc3cccn3C)nnc2SCC(=O)Nc2nc(C)cs2)cc1,-6.16%

row,SMILES,"hERG current change (%, negative = inhibition) at 10uM"
1,COc1ccc(-n2c(C)cc(C(=O)CN3CCCCC3)c2C)cc1,1.6%
2,CCN(CCNC(=O)C1CCN(S(=O)(=O)CC)CC1)c1ccccc1,-16.9%
3,O=C(c1ccc(N2CCOCC2)c([N+](=O)[O-])c1)N1CCCC(C(F)(F)F)C1 (stereo not shown),2.23%
4,Cc1sc2ncnc(N3CCC(C(=O)Nc4ccc(Br)cc4Br)CC3)c2c1C,-7.07%
5,O=c1c2sccc2nc(SCc2cc(=O)n3ccccc3n2)n1Cc1ccccn1,-22.3%
6,COC(=O)c1c(C(=O)OC)c(-c2ccc(C)cc2)n2c1CS(=O)C2 (stereo not shown),-53.8%
7,CN(c1ccc(Cl)cc1)c1cc(=O)n(C)c2ccccc12,-51.8%
8,CC(=O)Oc1ccc2c(C)c(CC(C)O)c(=O)oc2c1 (stereo not shown),6.98%
9,Cc1[nH]c(-c2ccc(F)cc2)cc1C(=O)N1CCN(c2ccc(Cl)cc2)CC1,-13.4%
10,N#CC1(NC(=O)CN2c3cccc4cccc(c34)S2(=O)=O)CCCCC1,14.9%
11,CCn1c(SCc2cc(=O)[nH]c3ccccc23)nnc1C1CC1,8.48%
12,COc1ccc(-c2nc3c4ccccc4ccn3c2CN2CCCCC2)cc1OC.Cl,0.736%
13,O=C(c1cc(-c2ccccn2)nc2ccc(Cl)cc12)N1CCN(CCc2ccccc2)CC1,6.73%
14,CCN1C(=O)S/C(=C/c2ccc(Oc3ccc([N+](=O)[O-])cn3)c(OC)c2)C1=O,9.24%
15,CCOc1ccc(N/C(SC)=C(/C#N)C(N)=O)cc1,4.98%
16,COc1ccc(OC)c(CNc2ccc3c(c2)CCC3)c1,20.4%
17,CCN(CC)CC(=O)c1c(N)n(Cc2ccccc2)c(=O)n(C)c1=O,-2.27%
18,O=C1Nc2cc(C(=O)N3CCC(N4CCCCC4)CC3)ccc2S/C1=C\c1ccccc1,-58.3%
19,O=C(COC(=O)Cc1ccsc1)NCc1ccccc1,19.6%
20,O=C(O)c1ccc(Cn2cc(Cl)cn2)cc1,18.7%
21,Cc1oc(-c2ccc(Cl)cc2)nc1CN1CCCC(C(=O)NCCCN2CCCC2=O)C1 (stereo not shown),-30.8%
22,Cc1ccc(NS(=O)(=O)c2ccc(C(=O)NNC(=O)c3ccccc3O)cc2)cc1,0.906%
